Measured values as given in PubChem BioAssay.
The source made the active and inactive calls.

Columns and labels:
Albumin (Bos taurus) = Albumin (Bos taurus) (UniProt P02769); assay: bovine serum albumin binders on microarray, profiling panel, artefact control for SMM control protein annotation, biochemical, small-molecule microarray, Alexa647 label, 635/667 nm fluorescence (AID 1118); settings: BSA-A647 binding, fluorescence 635 nm, higher = more signal;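 also: score merges 667 nm emission intensity and signal-to-noise per printed compound spot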
Chain of Albumin (Bos taurus) (P02769 whole entry, looked up): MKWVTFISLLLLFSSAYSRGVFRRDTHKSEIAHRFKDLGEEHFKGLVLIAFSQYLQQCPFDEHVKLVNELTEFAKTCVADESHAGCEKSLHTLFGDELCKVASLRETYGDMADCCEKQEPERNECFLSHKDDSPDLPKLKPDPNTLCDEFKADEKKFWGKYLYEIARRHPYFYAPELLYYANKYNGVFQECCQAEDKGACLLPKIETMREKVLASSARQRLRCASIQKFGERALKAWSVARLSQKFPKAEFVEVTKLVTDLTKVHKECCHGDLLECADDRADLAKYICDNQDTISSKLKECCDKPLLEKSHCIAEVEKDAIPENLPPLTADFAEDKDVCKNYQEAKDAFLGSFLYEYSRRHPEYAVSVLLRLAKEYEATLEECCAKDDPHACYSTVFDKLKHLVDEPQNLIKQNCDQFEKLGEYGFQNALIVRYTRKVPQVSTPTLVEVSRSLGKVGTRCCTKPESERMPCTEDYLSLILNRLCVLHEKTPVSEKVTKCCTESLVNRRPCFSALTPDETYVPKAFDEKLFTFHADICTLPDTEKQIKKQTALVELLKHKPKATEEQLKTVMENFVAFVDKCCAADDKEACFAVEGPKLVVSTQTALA

[1] = small-molecule microarray binders of probe aXIP, primary screen, biochemical, NeuroSMM set, 635/667 nm fluorescence (AID 1119); settings: higher = more signal, called active from +8 up or from −8 down;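 also: probe is the protein aXip251-270 applied at 1 µg/mL to compound-printed slides; binding of probe to printed compounds measured as 667 nm fluorescence plus signal to noise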
[2] = small-molecule binders of probe aNOTCH3, primary screen, biochemical, small-molecule microarray, 635/667 nm fluorescence (AID 1120); settings: higher = more signal;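 also: probe is a biotin-tagged antibody raised against NOTCH3 rather than NOTCH3 protein; score merges spot fluorescence near 667 nm with spot signal to noise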
[3] = small-molecule binders of probe aNOTCH2, primary screen, biochemical, small-molecule microarray, 635/667 nm fluorescence (AID 1121); settings: higher = more signal;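 also: score merges feature fluorescence read at 667 nm with its signal to noise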
[4] = molecular target: Carbonic anhydrase 2 (Homo sapiens) (UniProt P00918); assay: CAII small-molecule binders, profiling panel, biochemical, small-molecule microarray, Alexa647-labelled CAII (AID 1122); settings: CAII-A647 binding fluorescence, higher = more signal
[5] = COS7 lysate on small-molecule microarray, probe aHis, 635 nm (AID 1123); settings: COS7 cell lysate, fluorescence, higher = more signal;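 also: z-score combines 667nm fluorescence intensity with signal-to-noise per printed compound spot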
[6] = compound binding in COS7 lysate, probe aLAP1, primary screen, cell lysate, small-molecule microarray (AID 1124); settings: probe aLAP1, fluorescence, higher = more signal;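 also: lysate comes from COS7 cells expressing LAP1 and is applied at 0.3 µg/mL; score merges spot fluorescence near 667 nm with signal-to-noise over triplicate slides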
Sam68 (KHDRBS1) = assay: Sam68 small-molecule binders, primary screen, biochemical, small-molecule microarray, 635 nm fluorescence (AID 1125); settings: small-molecule microarray binding, higher = more signal;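 also: score merges 667 nm channel intensity with signal to noise over triplicate slides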
[7] = test system: Chordin-like protein 2 (CHRDL2); assay: CHRDL2 small-molecule binders, primary screen, biochemical, small-molecule microarray, 635 nm fluorescence (AID 1126); settings: small-molecule microarray binding, fluorescence 635 nm; higher = more signal;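 also: printed compound slides probed with Chrdl2 protein at 4 µg/mL for 1 h at 4 C; score merges 667 nm emission intensity with signal to noise over three replicate slides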
[8] = molecular target: Concanavalin-A (Canavalia ensiformis) (UniProt P02866); assay: ConA small-molecule binders, primary screen, artefact control for SMM control protein annotation, biochemical, small-molecule microarray, Alexa647 label, 635 nm (AID 1127); settings: ConA-A647 binding fluorescence, higher = more signal;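 also: z combines 667 nm emission intensity with signal-to-noise across three replicate slides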
Chain of Concanavalin-A (Canavalia ensiformis) (P02866 whole entry, looked up): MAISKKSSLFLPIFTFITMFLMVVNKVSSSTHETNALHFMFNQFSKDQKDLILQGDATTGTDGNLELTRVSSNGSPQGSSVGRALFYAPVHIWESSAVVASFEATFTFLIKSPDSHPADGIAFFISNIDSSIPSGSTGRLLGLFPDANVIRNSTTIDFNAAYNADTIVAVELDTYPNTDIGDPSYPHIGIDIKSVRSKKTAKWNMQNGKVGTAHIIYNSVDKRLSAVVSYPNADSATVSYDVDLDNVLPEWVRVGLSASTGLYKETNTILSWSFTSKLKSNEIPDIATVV

[9] = anti-His antibody binders, primary screen, artefact control for SMM control protein annotation, biochemical, small-molecule microarray, 635 nm fluorescence (AID 1128); settings: anti-His Alexa647 antibody binding, higher = more signal;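 also: score merges feature fluorescence with signal-to-noise for each printed compound spot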
[10] = test system: Human papillomavirus type 1a E7 protein (residues 1-88); assay: HPV1a E7 small-molecule binders, primary screen, biochemical, small-molecule microarray, residues 1-88, 635 nm (AID 1129); settings: small-molecule microarray binding, fluorescence 635 nm; higher = more signal
[11] = molecular target: Focal adhesion kinase 1 (Homo sapiens) (UniProt Q05397); assay: small-molecule microarray binders of FAK, primary screen, biochemical, 635/667 nm fluorescence, BSA, DTT (AID 1130); settings: PTK2 binding, 635 nm fluorescence, higher = more signal;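 also: composite of spot emission at 667 nm and signal to noise over triplicate slides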
Chain of Focal adhesion kinase 1 (Homo sapiens) (Q05397 whole entry, looked up): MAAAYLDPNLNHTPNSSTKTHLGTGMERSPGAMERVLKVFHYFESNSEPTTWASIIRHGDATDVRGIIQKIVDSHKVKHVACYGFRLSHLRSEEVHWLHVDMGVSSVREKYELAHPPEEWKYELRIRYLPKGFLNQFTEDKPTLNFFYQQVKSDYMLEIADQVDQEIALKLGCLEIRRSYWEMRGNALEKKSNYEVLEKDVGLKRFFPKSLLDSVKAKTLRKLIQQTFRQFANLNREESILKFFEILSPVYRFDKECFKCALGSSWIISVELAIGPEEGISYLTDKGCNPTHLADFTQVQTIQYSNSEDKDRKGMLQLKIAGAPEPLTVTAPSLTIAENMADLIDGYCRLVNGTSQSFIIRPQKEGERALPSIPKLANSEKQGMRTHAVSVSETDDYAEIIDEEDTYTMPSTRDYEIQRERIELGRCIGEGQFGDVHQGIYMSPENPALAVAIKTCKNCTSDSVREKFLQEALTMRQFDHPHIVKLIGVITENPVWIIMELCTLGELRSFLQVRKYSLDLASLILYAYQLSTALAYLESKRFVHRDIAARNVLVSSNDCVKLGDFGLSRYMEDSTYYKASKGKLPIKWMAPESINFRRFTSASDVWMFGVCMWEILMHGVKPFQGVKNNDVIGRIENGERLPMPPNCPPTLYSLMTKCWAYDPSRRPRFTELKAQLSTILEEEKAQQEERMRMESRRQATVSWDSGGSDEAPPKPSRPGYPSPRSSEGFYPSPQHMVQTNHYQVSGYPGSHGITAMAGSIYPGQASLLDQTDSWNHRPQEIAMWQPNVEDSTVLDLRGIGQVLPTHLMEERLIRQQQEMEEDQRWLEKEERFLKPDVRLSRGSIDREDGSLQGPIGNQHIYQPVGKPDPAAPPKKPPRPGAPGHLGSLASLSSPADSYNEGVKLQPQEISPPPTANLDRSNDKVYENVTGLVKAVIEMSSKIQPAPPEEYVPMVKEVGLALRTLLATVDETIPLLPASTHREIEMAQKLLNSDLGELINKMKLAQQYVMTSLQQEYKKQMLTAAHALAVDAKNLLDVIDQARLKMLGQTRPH

[12] = test system: Fibrinogen (Alexa647-labelled); assay: fibrinogen binders on compound microarrays, profiling panel, artefact control for SMM control-protein annotation, biochemical, small-molecule microarray, 635/667 nm fluorescence (AID 1131); settings: fibrinogen-A647 binding fluorescence, higher = more signal;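 also: z-score merges 667 nm fluorescence with per-spot signal-to-noise over triplicate slides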
[13] = molecular target: Follistatin (Homo sapiens) (UniProt P19883); assay: follistatin binders on small-molecule microarrays, primary screen, biochemical, small-molecule microarray, 635/667 nm fluorescence (AID 1132); settings: FST binding, 635 nm fluorescence, higher = more signal
Chain of Follistatin (Homo sapiens) (P19883 whole entry, looked up): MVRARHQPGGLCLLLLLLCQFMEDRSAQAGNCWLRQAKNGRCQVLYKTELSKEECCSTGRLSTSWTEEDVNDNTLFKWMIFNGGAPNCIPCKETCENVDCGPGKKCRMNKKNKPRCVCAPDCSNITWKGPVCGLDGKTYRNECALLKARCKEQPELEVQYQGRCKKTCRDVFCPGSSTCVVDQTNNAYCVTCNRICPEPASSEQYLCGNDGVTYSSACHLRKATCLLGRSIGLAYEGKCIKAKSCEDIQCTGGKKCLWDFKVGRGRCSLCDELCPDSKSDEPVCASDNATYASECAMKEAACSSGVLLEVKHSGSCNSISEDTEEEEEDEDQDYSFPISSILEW

[14] = molecular target: Fibroblast growth factor 2 (Homo sapiens) (UniProt P09038); assay: FGF2 binders on small-molecule microarrays, primary screen, biochemical, small-molecule microarray, 635/667 nm fluorescence (AID 1133); settings: small-molecule microarray binding, FGF2, fluorescence 635/667; higher = more signal
Chain of Fibroblast growth factor 2 (Homo sapiens) (P09038 whole entry, looked up): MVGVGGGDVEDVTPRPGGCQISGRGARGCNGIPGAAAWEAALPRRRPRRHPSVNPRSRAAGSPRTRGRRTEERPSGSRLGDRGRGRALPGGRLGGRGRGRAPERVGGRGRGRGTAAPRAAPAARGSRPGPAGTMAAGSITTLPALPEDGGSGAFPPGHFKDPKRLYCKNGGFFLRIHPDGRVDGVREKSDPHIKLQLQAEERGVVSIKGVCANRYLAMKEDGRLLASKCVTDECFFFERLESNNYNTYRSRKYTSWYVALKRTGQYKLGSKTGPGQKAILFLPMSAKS

[15] = mitochondrial membrane potential change in A549 cells, profiling panel, cell-based, JC-1 fluorescence, basal, 24 h, 100 nL (AID 1138); settings: higher = more signal;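 also: A549 lung adenocarcinoma cells under basal conditions with no added stimulus; test concentration not given here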
Lefty1 = Lefty1 binders on small-molecule microarrays, primary screen, biochemical, small-molecule microarray, 635/667 nm fluorescence (AID 1139); settings: small-molecule microarray binding, fluorescence 635/667; higher = more signal
[16] = test system: wheat germ agglutinin (Triticum aestivum), Alexa647-labelled; assay: wheat germ agglutinin binders on compound microarrays, profiling panel, artefact control for SMM control-protein annotation, biochemical, small-molecule microarray, 635/667 nm fluorescence (AID 1140); settings: WGA-A647 binding, 635 nm fluorescence, higher = more signal;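 also: score merges 667 nm feature emission with signal to noise over triplicate slides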
[17] = molecular target: Luciferin 4-monooxygenase (Photinus pyralis) (UniProt P08659); assay: firefly luciferase enzyme inhibitors, primary screen, biochemical, luminescence, purified enzyme, 2006 set (AID 1141); settings: SteadyGlo luminescence, 30 min, higher = more signal, called active from +8 up or from −8 down;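 also: cell-free assay with purified firefly luciferase at 100 ng per well in PBS; test concentration not given here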
Chain of Luciferin 4-monooxygenase (Photinus pyralis) (P08659 whole entry, looked up): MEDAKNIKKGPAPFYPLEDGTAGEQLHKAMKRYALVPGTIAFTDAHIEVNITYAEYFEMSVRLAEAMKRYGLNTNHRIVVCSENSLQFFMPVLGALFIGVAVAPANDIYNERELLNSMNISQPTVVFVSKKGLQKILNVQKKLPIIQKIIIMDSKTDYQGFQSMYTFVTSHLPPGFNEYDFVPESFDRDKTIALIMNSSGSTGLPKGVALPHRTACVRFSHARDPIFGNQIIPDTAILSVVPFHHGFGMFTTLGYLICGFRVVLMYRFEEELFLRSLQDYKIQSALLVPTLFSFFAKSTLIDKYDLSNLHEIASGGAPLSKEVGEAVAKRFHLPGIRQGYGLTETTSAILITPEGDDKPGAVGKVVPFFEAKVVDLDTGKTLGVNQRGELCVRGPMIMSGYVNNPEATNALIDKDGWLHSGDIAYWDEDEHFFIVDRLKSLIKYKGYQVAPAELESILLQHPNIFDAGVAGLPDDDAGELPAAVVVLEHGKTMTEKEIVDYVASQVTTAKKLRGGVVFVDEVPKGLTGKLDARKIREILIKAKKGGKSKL

SMILES	composite z-score (Albumin (Bos taurus))	composite Z-score [1]	composite z-score [2]	composite z-score [3]	composite z-score [4]	composite z-score [5]	composite z-score [6]	composite z-score (Sam68 (KHDRBS1))	composite z-score [7]	composite z-score [8]	composite z-score [9]	composite z-score [10]	composite z-score [11]	composite z-score [12]	composite z-score [13]	composite z-score [14]	z-score [15]	composite z-score (Lefty1)	composite z-score [16]	z-score [17]
C=CCOC(=O)[C@@H]1[C@H]2C(=O)O[C@H](c3ccccc3)[C@H](c3ccccc3)N2[C@H](c2ccc(OCCOC(=O)[C@H]3C[C@H]4C(=O)N[C@@H](CCCCN(C)C)C(=O)N4[C@H]3c3cccc(OCCO)c3)cc2)[C@@]12C(=O)Nc1ccc(I)cc12	-0.624	0.204 (inactive)	0.194	-0.14	0.507	1.64	0.168	1.25	0.798	1.15	2.94	1.17	0.319	0.758	1.48	1.59	-0.717	1.49	0.768	-0.517 (inactive)
O=c1cccc(-c2ccc(C(F)(F)F)cc2)o1	-0.309	-0.275 (inactive)	-0.122	-0.11	-0.14	-0.89	0.0441	-1.03	-0.291	-0.0038	0.728	-0.955	-0.136	-1.1	-0.398	-0.41	0.77	-1.03	-0.399	0.854 (inactive)
NCCCCCCNC(=O)[C@H]1C[C@H]2C(=O)N[C@@H](Cc3ccccc3)C(=O)N2[C@H]1c1ccc(O)cc1	0.855	0.126 (inactive)	-0.0048	-0.176	0.778	0.734	0.205	1.03	-0.14	1.2	2.04	0.692	0.937	0.999	1.32	0.619	-0.267	0.795	1.1	0.166 (inactive)
O=C1c2ccccc2[C@@]2(Cc3ccccc3N(C3CC3)C2=O)[C@H](c2ccc(CO)cc2)N1C1CCCCC1	0.804	-0.481 (inactive)	-0.125	-0.0804	0.269	0.154	0.586	-0.728	-0.431	-1.02	-1.14	-0.729	-0.375	-0.624	-0.667	-0.329	0.306	-0.825	0.637	0.429 (inactive)
CN(C)CCCNC(=O)[C@@H]1c2ccccc2C(=O)N(Cc2ccc(OC(F)(F)F)cc2)[C@H]1c1ccc(CO)cc1	-0.298	0.729 (inactive)	0.0469	-0.115	0.398	1.4	0.602	1.26	0.151	0.675	0.21	0.701	0.0807	0.18	1.18	-0.22	0.311	0.9	-0.374	1.15 (inactive)
NC(N)=NCc1cn(CCc2c[nH]c3ccccc23)nn1	0.566	0.354 (inactive)	-0.0647	-0.12	0.633	0.421	0.262	0.714	0.866	0.948	2	0.599	0.0313	0.367	0.832	1.07	0.0134	1.05	0.0932	-0.813 (inactive)
CCOC(=O)[C@H]1C/C=C/C[C@H](C(=O)OCC)C(=O)O[C@H]2[C@@H](OC)O[C@H](CO)[C@@H](OC(=O)CCc3ccccc3)[C@@H]2OC1=O	0.191	0.476 (inactive)	0.996	0.0519	-0.207	-0.188	0.715	-0.378	-0.203	-0.233	0.522	-0.267	-0.542	0.0772	-0.502	-0.924	3.06	-0.172	-0.185	0.418 (inactive)
C=C(C(=O)CC[C@H](OC(C)=O)c1cccc(OCCO)c1)C(C)C	-0.757	0.562 (inactive)	-0.135	-0.148	-0.382	0.409	-0.326	-0.0177	-1.23	-1.21	-0.734	-1.35	-0.311	-0.0681	-0.791	-0.883	-0.6	-0.638	0.335	-0.0654 (inactive)
COCCCNC(=O)[C@@H]1c2ccccc2C(=O)N(Cc2ccccc2C(F)(F)F)[C@H]1c1ccc(CO)cc1	-1.34	-0.0662 (inactive)	-0.186	-0.131	0.389	1.19	0.216	0.433	-0.781	-0.264	-0.175	0.569	0.278	-0.873	-0.211	-0.372	2.81	-0.295	-0.488	-1.26 (inactive)
CCOC(=O)C[C@H]1[C@H](OC(=O)Cc2ccc3c(c2)OCO3)[C@@H](NC(=O)C2CCCCC2)c2cc(OCCCO)ccc2N1C(=O)c1ccc2ccccc2n1	0.245	-0.608 (inactive)	0.0418	0.358	0.312	0.746	0.15	1.08	1.21	0.662	0.0779	0.684	0.309	0.581	1.39	1.71	-0.678	0.816	-0.176	0.862 (inactive)
CN1C(=O)[C@@]2(CCS(=O)(=O)c3ccccc3)N=C(c3ccc(OCCCO)cc3)O[C@H]2c2ccccc21	0.159	0.334 (inactive)	0.058	-0.146	0.688	2.74	0.428	1.28	0.0089	1.1	3.54	1.26	0.582	0.974	1.29	0.394	1.15	0.358	1.01	-0.899 (inactive)
